Compounds without any hit were thinned out: in the full panel of roughly 83,000, 20% have a hit.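 The test compound was applied at a single concentration to cells in 96-well plates for 48 hours, and percent growth was recorded.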 Values without a mark were called inactive. Activity calls are given as the source filed them. The calls were made as follows: active = growth percent below 10; inactive = the rest.

In PubChem BioAssay (NCI) one finds growth data, which are given here for nine compounds.

Some test systems named below: SK-MEL-2 melanoma; EKVX NSCLC; SN12C renal; UO-31 renal; TK-10 renal; ACHN renal; CAKI-1 renal; A498 renal; SR leukemia; RPMI-8226 leukemia; OVCAR-8 ovarian; OVCAR-5 ovarian; SK-OV-3 ovarian; IGROV1 ovarian; NCI/ADR-RES ovarian; CCRF-CEM leukemia; MOLT-4 leukemia; OVCAR-4 ovarian; OVCAR-3 ovarian; HS 578T breast.
Assay in all cases: NCI-60 one-dose screen, 48 h (100 = growth as untreated, 0 = no growth, -100 = all killed)
Common to all, as to conditions: 10 µM unless noted

Turning to `CC(=O)c1c(O)c(C)c(O)c2c1OC1=CC(=O)C(C(C)=O)C(=O)C12C` (configuration not stated), the growth in the test on SK-MEL-2 melanoma is 83.7%; in the test with EKVX NSCLC, 51.9%; in the test with SN12C renal it was 143%; in the test on UO-31 renal, 58.7%; with TK-10 renal it was 103%; with ACHN renal it was 89%. Besides, the growth is 74.2% with CAKI-1 renal; 76.3% in the test with A498 renal; 58% in the test on SR leukemia; 41.6% with RPMI-8226 leukemia; 92.7% in the test on OVCAR-8 ovarian; 88.3% in the test with OVCAR-5 ovarian. Also, the growth in the test with SK-OV-3 ovarian was 98.8%; in the test with IGROV1 ovarian it was 69.9%; with NCI/ADR-RES ovarian, 63.4%.
On to `Cc1nc([N+](=O)[O-])c(Sc2nncc(-c3ccccc3)n2)n1C`, for which the growth is 95.4% with SK-MEL-2 melanoma; 79.7% with EKVX NSCLC; 86.8% in the test with SN12C renal; 60.3% in the test on UO-31 renal; 74.4% in the test with TK-10 renal; 62.6% in the test on ACHN renal. Also, the growth was -3.06% (active) in the test with CAKI-1 renal; 107% with A498 renal; 45.1% with CCRF-CEM leukemia; 65.7% with MOLT-4 leukemia; 62.5% with RPMI-8226 leukemia; 89.4% with OVCAR-8 ovarian. The growth in the test with OVCAR-4 ovarian was 83.7%; in the test on SK-OV-3 ovarian, 109%; with IGROV1 ovarian, 89.7%; with OVCAR-3 ovarian, 78.5%; in the test with HS 578T breast, 99.1%; in the test with NCI/ADR-RES ovarian it was 81.3%.
Consider `COc1cc(/C=C/C(=O)CC(=O)/C=C/c2ccc(O)c(OC)c2)ccc1O`, for which the growth was 81.1% with SK-MEL-2 melanoma; 67.6% in the test with EKVX NSCLC; 79% in the test with SN12C renal; 13% with UO-31 renal; 69.7% with TK-10 renal; 72.9% with ACHN renal. Further, the growth is 64.3% in the test on CAKI-1 renal; 101% in the test on A498 renal; 5.28% (active) in the test on CCRF-CEM leukemia; -5.89% (active) in the test with SR leukemia; -30.3% (active) in the test with RPMI-8226 leukemia; 65.8% in the test with OVCAR-4 ovarian. In addition, the growth with SK-OV-3 ovarian is 75.3%; in the test with OVCAR-3 ovarian it was 37.3%; in the test on HS 578T breast, 55.6%; in the test on NCI/ADR-RES ovarian, 37.2%.
For `O=[N+]([O-])c1ccc(C(Br)c2ccc([N+](=O)[O-])cc2)cc1`, the growth with SK-MEL-2 melanoma was 97.6%; in the test on EKVX NSCLC, 109%; with SN12C renal, 54.9%; in the test with UO-31 renal, 47.4%; in the test on TK-10 renal, 97.5%; with ACHN renal it was 98.3%. Moreover, the growth in the test with CAKI-1 renal was 92.2%; with A498 renal it was 101%; in the test with SR leukemia, 7.81% (active); with RPMI-8226 leukemia, 66.1%; in the test with OVCAR-8 ovarian, 63.2%; in the test with OVCAR-5 ovarian, 124%. For the same compound, the growth in the test with OVCAR-4 ovarian is 64.3%; in the test on SK-OV-3 ovarian it was 97.3%; in the test with IGROV1 ovarian, -53.2% (active); with OVCAR-3 ovarian, 110%; in the test with HS 578T breast it was 107%; with NCI/ADR-RES ovarian it was 91.5%.
`CCOc1cc(F)c([N+](=O)[O-])cc1[N+](=O)[O-]`: the growth in the test with SK-MEL-2 melanoma is 50.4%; in the test with EKVX NSCLC it was 101%; in the test with SN12C renal, 90.5%; in the test on UO-31 renal, 45.4%; in the test with TK-10 renal, 12.5%; with ACHN renal, 12.7%. Besides, the growth is 18.8% in the test with CAKI-1 renal; 101% with A498 renal; 9.18% (active) with MOLT-4 leukemia; 24.2% with RPMI-8226 leukemia; 19.6% with OVCAR-8 ovarian; 77.9% in the test with OVCAR-5 ovarian. Further, the growth is 46.9% with OVCAR-4 ovarian; 99.3% in the test on SK-OV-3 ovarian; 91.9% in the test on IGROV1 ovarian; 46.7% with OVCAR-3 ovarian; 90.6% with HS 578T breast; 11.8% with NCI/ADR-RES ovarian.
As for `Cc1cc(C)c([I+]c2c(C)cc(C)cc2C)c(C)c1`, the growth is -44.1% (active) in the test on SK-MEL-2 melanoma; 4.01% (active) in the test on EKVX NSCLC; -66.2% (active) in the test with SN12C renal; -20.4% (active) in the test with UO-31 renal; 12.7% in the test on TK-10 renal; -16.1% (active) in the test with ACHN renal. For the same compound, the growth in the test on CAKI-1 renal was 29.2%; in the test with A498 renal, 45%; in the test with CCRF-CEM leukemia, -29.5% (active); with SR leukemia, -49.1% (active); with RPMI-8226 leukemia, -8.17% (active); in the test with OVCAR-8 ovarian it was -60.3% (active). Moreover, the growth is -7.26% (active) in the test on OVCAR-5 ovarian; -44.8% (active) with OVCAR-4 ovarian; -26.4% (active) in the test on SK-OV-3 ovarian; -47.6% (active) with IGROV1 ovarian; -44.9% (active) with OVCAR-3 ovarian; 20.5% in the test with HS 578T breast.
On to `c1ccc(-c2cc3cc4ccccc4cn3c2)cc1`, for which the growth in the test on SK-MEL-2 melanoma was 90.1%; in the test on EKVX NSCLC, 85.3%; in the test on SN12C renal it was 87.6%; in the test on UO-31 renal, 60.9%; with TK-10 renal, 101%; in the test with ACHN renal, 89.6%. For the same compound, the growth was 84.7% in the test on CAKI-1 renal; 96.3% with A498 renal; 90.2% in the test with CCRF-CEM leukemia; 67.4% in the test with SR leukemia; 66.4% in the test on RPMI-8226 leukemia; 85.4% with OVCAR-8 ovarian. The growth in the test on OVCAR-5 ovarian was 112%; in the test on OVCAR-4 ovarian, 76.4%; in the test with SK-OV-3 ovarian, 92.2%; with IGROV1 ovarian, 79.7%; in the test on OVCAR-3 ovarian, 88.9%; in the test with HS 578T breast, 88.2%. The growth in the test with NCI/ADR-RES ovarian is 91.7%.
Take `CCOC(=O)c1[nH]c(C#N)c(C(=O)OCC)c1C`: the growth in the test with SK-MEL-2 melanoma is 104%; with EKVX NSCLC, 93.3%; in the test on SN12C renal, 92.5%; in the test on UO-31 renal, 90.2%; in the test with TK-10 renal, 104%; with ACHN renal, 101%. For the same compound, the growth with CAKI-1 renal was 94.7%; with A498 renal, 96.7%; in the test on OVCAR-8 ovarian, 94.8%; in the test with OVCAR-5 ovarian it was 102%; in the test with OVCAR-4 ovarian it was 97.7%; in the test on SK-OV-3 ovarian, 117%. The growth with IGROV1 ovarian is 101%; with OVCAR-3 ovarian, 114%; in the test with HS 578T breast it was 124%; with NCI/ADR-RES ovarian it was 106%.
For the compound `Cc1cc(C(=O)c2ccc(Cl)cc2)ccc1O`, the growth in the test on SK-MEL-2 melanoma was 125%; in the test on EKVX NSCLC, 81%; with SN12C renal, 89.3%; in the test with UO-31 renal it was 84.7%; in the test on TK-10 renal, 87%; with ACHN renal, 87.3%. In addition, the growth with CAKI-1 renal is 90.5%; with A498 renal, 76.1%; in the test on CCRF-CEM leukemia it was 96.9%; in the test with MOLT-4 leukemia, 102%; with RPMI-8226 leukemia it was 73.3%; in the test on OVCAR-8 ovarian, 85.9%. For the same compound, the growth with OVCAR-5 ovarian is 99%; in the test with OVCAR-4 ovarian, 79.2%; with SK-OV-3 ovarian, 110%; with IGROV1 ovarian, 117%; in the test on OVCAR-3 ovarian, 98.8%; in the test with HS 578T breast it was 116%. In addition, in the test on NCI/ADR-RES ovarian, the growth is 92.2%.
